{"source": "paper PMC7826789", "about": "(International Journal of Molecular Sciences, 2021)"}
{"test_system": "NLK"}
{"smiles": "O=C(O)/C=C/C(=O)O.OCCCNc1nccc(-c2c(-c3ccc(F)cc3)nn3cc(C(F)(F)F)ccc23)n1", "note": "[GW569293E]", "Kinases covered": "NLK"}
{"smiles": "O=C(Nc1n[nH]c2cc(-c3cccc(F)c3)ccc12)C1CC1", "note": "[SB-735464]", "Kinases covered": "NLK"}
{"smiles": "Fc1ccc(-c2nn3ccccc3c2-c2ccncc2)cc1", "note": "[GW434756X]", "Kinases covered": "NLK"}
{"test_system": "NTRK1"}
{"smiles": "Nc1ncnc2occ(-c3ccc(NC(=O)Nc4cc(C(F)(F)F)ccc4F)cc3)c12", "note": "[GW770249X]", "Kinases covered": "NTRK1"}
{"smiles": "Cc1cn(-c2cc(NC(=O)c3ccc4c(c3)CN(c3cncnc3)C[C@@H]4C)cc(C(F)(F)F)c2)cn1", "note": "[D2202-1]", "Kinases covered": "NTRK1"}
{"smiles": "COc1ccccc1-c1cc(/C=C2\\C(=O)Nc3ncc(Br)cc32)cc(Br)c1O", "note": "[GW442130X]", "Kinases covered": "NTRK1"}
